In the library only some 3% were active in any assay of this set; here they are far more common.
LmPK inh: qHTS Assay for Inhibitors of Leishmania Mexicana Pyruvate Kinase (LmPK) | Q27686 | AID 1721, 2009 | Potency, µM (series often up to 57.5 µM), without a hit: at the highest dose activity change, negative = inhibition, most hits filed as inhibitors | 290,000 tested, 0.37% active | purified LmPK, Kinase-Glo ATP luminescence, 1 h
Target sequence (Q27686 whole entry, looked up): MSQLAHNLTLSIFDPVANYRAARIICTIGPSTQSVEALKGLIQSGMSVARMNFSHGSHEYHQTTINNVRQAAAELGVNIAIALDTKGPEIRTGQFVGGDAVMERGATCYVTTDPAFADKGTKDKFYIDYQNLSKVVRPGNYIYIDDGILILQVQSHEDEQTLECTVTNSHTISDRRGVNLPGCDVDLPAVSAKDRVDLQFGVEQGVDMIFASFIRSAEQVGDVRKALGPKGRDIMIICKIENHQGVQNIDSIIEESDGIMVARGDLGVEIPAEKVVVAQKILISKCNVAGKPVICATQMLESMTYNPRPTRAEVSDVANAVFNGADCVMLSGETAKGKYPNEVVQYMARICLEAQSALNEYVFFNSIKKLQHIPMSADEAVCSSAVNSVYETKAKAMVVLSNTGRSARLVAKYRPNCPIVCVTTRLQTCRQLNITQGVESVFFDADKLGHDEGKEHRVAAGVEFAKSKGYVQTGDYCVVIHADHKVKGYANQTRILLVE
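0.1 nM LmPK, 0.5 mM PEP, 0.1 mM ADP; 50 mM imidazole pH 7.2, 7 mM MgCl2, 50 mM KCl; 1 h RT. Kinase-Glo luminescence readout, normalized to no-enzyme (full inhibition) and uninhibited wells.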
Sm TGR inh: qHTS Assay for the Inhibitors of Schistosoma Mansoni Peroxiredoxins; Schistosoma mansoni thioredoxin glutathione reductase (TGR), Q962Y6; purified TGR, DTNB reduction, TNB absorbance 405 nm; Potency, µM (titrated, usually from 114 µM), without a hit: top-dose activity change, negative = inhibition, actives largely listed as inhibitors; 360,000 tested, 3% active; AID 485364, 2010; note: nearly all actives have a fitted effect of over 60% in size
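First, TGR (20 nM dispensed) and NADPH were mixed with compound. Second, a 15 min room-temperature incubation followed. Third, further NADPH and then DTNB were added to start the reaction. Finally, TNB absorbance was monitored kinetically.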
RE007 growth inh: qHTS Assay for Inhibitors of the HIV-1 protein Vpr. AID 651644, 2012. S. pombe RE007 Vpr strain, BacTiter-Glo ATP luminescence, 24 h. 360,000 tested, 0.21% active. Potency, µM (highest dose often 92.2 µM), for inactives: top-dose activity change, negative = less growth, actives largely listed as inhibitors; active = well fitted falling curve with a large enough effect; inconclusive = small, poorly fitted or top-dose-only effect; inactive = no such curve, though single readings can be large or run the other way; note: nearly all actives have a fitted effect of over 50% in size
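Fission yeast RE007 carrying one integrated HIV-1 vpr copy, seeded at OD 0.01 in PMG+AL medium with 23 nL pinned compound. Grown 24 h at 30 degrees; viability read by BacTiter-Glo luminescence after 5 min.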
Tb PYK inh: qHTS of Trypanosoma Brucei Inhibitors; pyruvate kinase (Trypanosoma brucei), Q57TT1; TbPYK enzyme, Kinase-Glo Plus ATP luminescence, 45 min; Potency, µM (doses to about 76.8 µM), inactives show at the highest dose activity, negative = inhibition, usual class: inhibitors; 410,000 tested, 0.12% active; AID 624173, 2012; note: nearly all actives have a fitted effect of over 50% in size
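Readout: single end-point luminescence (Kinase-Glo Plus, 10 min). Reaction conditions were TbPYK/substrate plus 130 uM ADP, 45 min at RT, pH 7.2 TEA buffer. No-enzyme wells served as controls, and data were normalized before concentration-response fitting.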
Numbers without * were called inactive. Unless noted, calls come from the whole dose curve; as a rule, active = well fitted curve in the direction sought with a large enough effect; inconclusive = small, poorly fitted or top-dose-only effect, or another doubt; inactive = no such curve, though single readings can be large; an effect the other way counts as inactive or inconclusive. % is set by controls: 0 for no effect and ±100 for the full control effect; potency is the fitted concentration of half-maximal effect.

How did CCN(CC)c1nc2cc(OC)ccc2cc1C#N do in these assays?
LmPK inh: -1%; Sm TGR inh: 35µM*; Tb PYK inh: 1%

Results for Cc1c(NS(=O)(=O)c2ccccc2)cc(Cl)c(O)c1C ?
LmPK inh: 2%; Sm TGR inh: 3.5µM*; RE007 growth inh: 6%; Tb PYK inh: -4%

What do the screens show for `COc1cc2c(cc1OC)C(Cc1ccccc1[N+](=O)[O-])=NCC2`?
RE007 growth inh: -11%; Tb PYK inh: -13%

How did COC(=O)c1ccc2c(c1)sc(=NC(=O)CCS(=O)(=O)c1ccccc1)n2C do in these assays?
Sm TGR inh: 32µM*; RE007 growth inh: 9%; Tb PYK inh: -3%

What do the screens show for `COc1ccc(CCNC(=S)NC(=O)c2ccc(Br)cc2)cc1OC`?
LmPK inh: 5%; Sm TGR inh: inconclusive; RE007 growth inh: -27%; Tb PYK inh: -1%

How did COc1ccc(C(C)=O)cc1COC(=O)CCNS(=O)(=O)c1ccc(C(C)=O)cc1 do in these assays?
LmPK inh: 0%; Sm TGR inh: 10µM*; RE007 growth inh: 10%; Tb PYK inh: -13%

What do the screens show for `Cc1cc(C(=O)CCl)c(C)n1-c1ccon1`?
LmPK inh: -8%; Sm TGR inh: 11µM*; RE007 growth inh: -4%; Tb PYK inh: -22%

Results for COc1ccc(S(=O)(=O)Nc2cc(C)c(O)c(S(=O)(=O)c3ccccc3)c2)cc1 ?
LmPK inh: 12%; Sm TGR inh: 56µM*; RE007 growth inh: -15%; Tb PYK inh: 3%

What do the screens show for `Cc1ccc(C2Nc3cccc4cccc(c34)N2)s1`?
LmPK inh: -1%; Sm TGR inh: 18µM*; Tb PYK inh: -24%

How did C[C@@H](CN1C2=NC[C@H](C)N2C[C@H]1Cc1ccc(O)cc1)NC(=O)CCC1CCCCC1 do in these assays?
LmPK inh: 4%; Sm TGR inh: inconclusive; RE007 growth inh: -10%; Tb PYK inh: -7%

How did COc1ccc(NC(=O)c2ccc3c(=O)n4nc(Nc5cc(C)ccc5C)sc4nc3c2)cc1 do in these assays?
Sm TGR inh: 0%; Tb PYK inh: -3%

What do the screens show for `C=CCn1c(O)c(C(CC)=Nc2ccc(N(C)C)cc2)c(=O)[nH]c1=O`?
LmPK inh: 2%; Sm TGR inh: 32µM*; RE007 growth inh: 8%; Tb PYK inh: -15%

Results for O=C(NCc1ccccc1)NC1COc2ccccc2C1 (stereo not drawn) ?
Sm TGR inh: 2%; Tb PYK inh: -5%

How did COc1ccc(-n2c(=O)c(CCc3ccccc3)nc3cnc(N4CCNCC4)nc32)cc1 do in these assays?
Tb PYK inh: 0%

What do the screens show for `COC(=O)c1cc(=O)n(-c2ccccc2)c(=Nc2ccccc2)s1`?
LmPK inh: -4%; Sm TGR inh: 40µM*; RE007 growth inh: 0%; Tb PYK inh: 1%

How did Cc1c(S(=O)(=O)c2ccccn2)c(N)n(Cc2ccccc2Cl)c1C do in these assays?
LmPK inh: -2%; Sm TGR inh: 2µM*; RE007 growth inh: -26%; Tb PYK inh: -3%

How did O=C1OCC2OC(O)C(O)C(O)C2OC(=O)c2cc(O)c(O)c(O)c2-c2c(O)c(O)c3oc(=O)c4c(c(O)c(O)c5oc(=O)c2c3c54)-c2c1cc(O)c(O)c2O (stereo not drawn) do in these assays?
LmPK inh: -16%; Sm TGR inh: 16µM*

What do the screens show for `COc1ccc(C(=O)N2CCC3(CC2)CN(Cc2ccc(C#N)cc2)C3)cc1`?
Tb PYK inh: 2%

Results for COc1ccc(C(=O)NC(=S)NC(C)(C)C)cc1Br ?
LmPK inh: -8%; Sm TGR inh: -32%; RE007 growth inh: -18%; Tb PYK inh: -7%

Results for O=C(O)c1ccc(/C=C2\SC(=S)N(Nc3ccccc3)C2=O)cc1 ?
LmPK inh: inconclusive; Sm TGR inh: 3.2µM*; RE007 growth inh: 17%; Tb PYK inh: -17%

Results for O=C(/C=C/Nc1ccc(F)c(F)c1)c1cccs1 ?
LmPK inh: -29%; Sm TGR inh: -20%; RE007 growth inh: -26%; Tb PYK inh: 0%

What do the screens show for `Cc1nc2c3cccnc3nn2c(C)c1CCC(=O)NCc1ccccc1Cl`?
Sm TGR inh: -10%; Tb PYK inh: 2%

What do the screens show for `Cc1ccc2c(CC(=O)Nc3c(C(=O)c4ccc(F)cc4)oc4ccccc34)coc2c1C`?
Sm TGR inh: -4%; Tb PYK inh: 0%

How did Cn1c(/N=C/c2ccc3c(c2)OCO3)nc2ccccc21 do in these assays?
LmPK inh: 13µM*; Sm TGR inh: 7%; RE007 growth inh: -6%; Tb PYK inh: -15%

Results for FC(F)(F)c1ccc(C2Nc3cccc4cccc(c34)N2)cc1 ?
LmPK inh: 6%; Sm TGR inh: 20µM*; RE007 growth inh: 16%; Tb PYK inh: -14%

What do the screens show for `CC1CC(C)(C)N2C(=O)C(=C(C#N)C#N)c3cccc1c32` (stereo not drawn)?
LmPK inh: -1%; Sm TGR inh: 5.6µM*; RE007 growth inh: 0%; Tb PYK inh: -11%

How did Cc1cc(C)nc(SC2CC(=O)N(c3ccc(Br)cc3)C2=O)n1 (stereo not drawn) do in these assays?
LmPK inh: -1%; Sm TGR inh: 50µM*; RE007 growth inh: 5%; Tb PYK inh: 0%

What do the screens show for `Cc1ccc(N2C(=O)CC(Sc3ncccc3C(=O)O)C2=O)cc1` (stereo not drawn)?
LmPK inh: -4%; Sm TGR inh: 6%; RE007 growth inh: 1%; Tb PYK inh: 17%

What do the screens show for `CC(=O)c1ccc(-c2nnc(CCC(=O)N(C)Cc3cccc4cnccc34)o2)s1`?
LmPK inh: 0%; Sm TGR inh: 40µM*; RE007 growth inh: -19%; Tb PYK inh: 6%

What do the screens show for `O=C1c2ccccc2N2C(=O)c3ccccc3C2N1O` (stereo not drawn)?
LmPK inh: -1%; Sm TGR inh: 0%; RE007 growth inh: -6%; Tb PYK inh: -7%

What do the screens show for `COc1ccc(-c2cc(C(=O)Nc3c(C)n(C)n(-c4ccccc4)c3=O)c3ccccc3n2)cc1`?
LmPK inh: -4%; Sm TGR inh: 5%; RE007 growth inh: 2%; Tb PYK inh: -4%

How did O=C(Nc1sc2c(c1C(=O)O)CCC2)c1ccccc1 do in these assays?
LmPK inh: -22%; Sm TGR inh: -4%; RE007 growth inh: -27%; Tb PYK inh: -13%

Results for Cc1ccc(NC(=O)/C(=C\c2ccco2)NC(=O)c2ccco2)cc1 ?
LmPK inh: -1%; Sm TGR inh: 45µM*; RE007 growth inh: -7%; Tb PYK inh: -18%

How did CCn1nc(-c2ccccc2)c(-c2ccccc2)c(C(=O)OCCOC)c1=O do in these assays?
Sm TGR inh: -6%; Tb PYK inh: 2%

Results for CCOC(=O)c1ccc(N2C(=O)c3[nH]nc(-c4ccccc4)c3C2c2ccc(CC)cc2)cc1 (stereo not drawn) ?
Sm TGR inh: 7%; Tb PYK inh: 0%
